ALDH1A1 block: qHTS Assay for Inhibitors of Aldehyde Dehydrogenase 1 (ALDH1A1) | Aldehyde dehydrogenase 1A1 (Homo sapiens), P00352 | Purified ALDH1A1, NADH fluorescence, propionaldehyde substrate | Potency, µM (doses to about 75.3 µM), usual class: inhibitors | hit rate 7.3% among 220,000 | AID 1030, 2008; active = well fitted inhibition curve with a large enough effect, not every such curve was filed as active; inconclusive = small, poorly fitted or top-dose-only effect, or another doubt; inactive = no such curve, though single readings can be large or run the other way
Target sequence (P00352 whole entry, looked up): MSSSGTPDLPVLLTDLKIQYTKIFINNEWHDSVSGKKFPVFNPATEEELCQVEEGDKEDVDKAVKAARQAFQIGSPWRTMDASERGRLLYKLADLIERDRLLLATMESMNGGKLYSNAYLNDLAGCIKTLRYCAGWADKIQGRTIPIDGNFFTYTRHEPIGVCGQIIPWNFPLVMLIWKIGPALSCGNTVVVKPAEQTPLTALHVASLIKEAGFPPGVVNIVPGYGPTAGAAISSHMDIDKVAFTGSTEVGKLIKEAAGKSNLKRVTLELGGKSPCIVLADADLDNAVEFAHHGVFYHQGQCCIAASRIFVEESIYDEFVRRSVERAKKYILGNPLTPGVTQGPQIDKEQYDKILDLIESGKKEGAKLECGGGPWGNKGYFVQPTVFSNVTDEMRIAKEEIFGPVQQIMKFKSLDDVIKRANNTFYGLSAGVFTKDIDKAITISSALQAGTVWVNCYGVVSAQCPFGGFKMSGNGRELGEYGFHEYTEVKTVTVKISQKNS
HttQ103 aggreg: qHTS Multiplex Assay to Identify Dual Action Probes in a Cell Model of Huntington: Aggregate Formation (GFP); PC12 HttQ103-GFP aggregates, Acumen cytometry, 40 h; Potency, µM (series often up to 46.1 µM), actives largely listed as inhibitors; hit rate 1.1% among 220,000; note: nearly all actives have a fitted effect of over 60% in size
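Aggregate formation scored by laser-scanning cytometer (488 excitation, 500–530 emission) in lysed PC12 cells expressing Q103-GFP after 100 nM tebufenozide induction; library tested in dose series, with ATPLite reagent added in the multiplex.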
HTT ATP protect: qHTS Multiplex Assay to Identify Dual Action Probes in a Cell Model of Huntington: Cytoprotection (ATP). PC12 HTT-Q103 induced, cytoprotection, ATP luminescence, 40 h. Potency, µM (series often up to 56.4 µM), actives largely listed as activators. hit rate 0.14% among 230,000; note: nearly all actives have a fitted effect of over 45% in size
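Huntington model: PC12 line, ecdysone-inducible HTTQ103 exon1–GFP, tebufenozide 100 nM. Test articles in a dose series. Endpoint luminescence from cellular ATP.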
LMNA splice mod: qHTS Assay for Modulators of Lamin A Splicing; HeLa LMNA splicing GFP/RFP minigene ratio, 48 h; Potency, µM (series often up to 46.1 µM), most hits filed as inhibitors; hit rate 0.01% among 200,000; active = well fitted inhibition curve with a large enough effect in the signal ratio, with a control signal flat, not every such curve was filed as active; inconclusive = small, poorly fitted or top-dose-only effect, or effect the other way, or a change in a side signal; the % refers to the signal ratio
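Read-out is the ratio of GFP to DsRed2 object intensity, acquired by 488 nm laser-scanning cytometry on HeLa lamin A-EGFP minigene reporter cells. Compound incubation 48 hrs at 37 °C in Opti-MEM with 2% FBS; DMSO 0.5% final.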
HPGD block: qHTS Assay for Inhibitors of HPGD (15-Hydroxyprostaglandin Dehydrogenase) | 15-hydroxyprostaglandin dehydrogenase [NAD(+)] (Homo sapiens), P15428 | purified HPGD, NADH fluorescence kinetic, PGE2 substrate | Potency, µM, most hits filed as inhibitors | hit rate 4.3% among 150,000 | AID 894, 2007; active = well fitted inhibition curve with a large enough effect, not every such curve was filed as active; inconclusive = small, poorly fitted or top-dose-only effect, or another doubt; inactive = no such curve, though single readings can be large or run the other way
Target sequence (P15428 whole entry, looked up): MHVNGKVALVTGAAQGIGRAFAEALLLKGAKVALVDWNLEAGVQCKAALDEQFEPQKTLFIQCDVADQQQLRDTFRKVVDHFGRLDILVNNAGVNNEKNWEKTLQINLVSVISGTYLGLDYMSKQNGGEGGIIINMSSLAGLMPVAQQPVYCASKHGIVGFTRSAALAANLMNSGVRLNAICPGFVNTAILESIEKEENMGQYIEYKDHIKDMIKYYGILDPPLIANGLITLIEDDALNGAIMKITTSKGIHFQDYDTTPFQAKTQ
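NADH formation kinetics: reaction with 30 uM PGE2 and 1 mM NAD+ (final), 20 nM enzyme, Tris-HCl pH 8 with Tween 20, after 15 min compound preincubation at room temperature. Fluorescence change, last versus first of five reads.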
Each line names hits and unclear results; the compound was inactive in the other large screens. Most compounds without a hit are left out; they make up all but 8.8% or so of the library. Unless noted, calls come from the whole dose curve; as a rule, active = well fitted curve in the direction sought with a large enough effect; inconclusive = small, poorly fitted or top-dose-only effect, or another doubt; inactive = no such curve, though single readings can be large; an effect the other way counts as inactive or inconclusive.

CN1CCC(=NNC(=O)CSCc2ccccc2)CC1	ALDH1A1 block 25.1µM
COc1ccc(C(=O)CCNc2ccc(F)cc2)cc1	none (no result: ALDH1A1 block, LMNA splice mod, HPGD block)
Cc1csc(=Nc2c(C)n(C)n(-c3ccccc3)c2=O)n1Cc1ccccc1	LMNA splice mod inconclusive
Cc1ccc(NC(=O)c2cc(C)n(-c3ccccc3)c2C)cc1	ALDH1A1 block inconclusive, HttQ103 aggreg inconclusive, LMNA splice mod inconclusive, HPGD block 20µM
N#CC1=C(SCc2ccccc2Cl)NC(=O)C(C(N)=O)C1 (configuration not stated)	ALDH1A1 block 16µM
O=C(N/N=C/c1cc(Cl)cc([N+](=O)[O-])c1O)c1ccccc1NS(=O)(=O)c1cccs1	none (no result: ALDH1A1 block, LMNA splice mod, HPGD block)
O=C1N=C(N2CCN(c3cccc4ccccc34)CC2)S/C1=C/c1cccs1	HttQ103 aggreg inconclusive
COc1ccc(S(=O)(=O)N2CCCCCC2)cc1	HttQ103 aggreg inconclusive
CCOC(=O)C1(CCCc2ccccc2)CCN(C(=O)CCc2cnn(C)c2)CC1	ALDH1A1 block inconclusive (no result: HPGD block)
CC(C)Cn1c(-c2ccc(Br)cc2)c[nH]c1=S	ALDH1A1 block inconclusive (no result: LMNA splice mod, HPGD block)
CNc1nc(-c2ccccc2)[n+](-c2ccc(C)cc2)s1	ALDH1A1 block 2.5µM, LMNA splice mod inconclusive (no result: HPGD block)
CC(=O)Nc1ccc(OCC(O)Cn2c3ccccc3c3ccccc32)cc1 (configuration not stated)	LMNA splice mod inconclusive
O=C(NC1(C(F)(F)F)N=C2SCCN2C1=O)c1ccccc1F (configuration not stated)	none (no result: LMNA splice mod, HPGD block)
Cc1ccc(NC(=O)c2ccccc2NC(=O)CCC(=O)O)cc1	LMNA splice mod inconclusive
COc1ccc(-c2nnc3n(CCc4ccccc4)c(=O)c4ccccc4n23)cc1OC	ALDH1A1 block 1.8µM (no result: HPGD block)
O=C(CCSc1nc(-c2ccco2)cc(C(F)(F)F)n1)N1CCCc2ccccc21	ALDH1A1 block 17.8µM, HttQ103 aggreg inconclusive, HPGD block inconclusive
O=C(O)C1CCCCC1C(=O)Nc1ccccc1F (configuration not stated)	ALDH1A1 block 20µM
O=C(N/N=C/c1cn(-c2ccccc2)nc1-c1cccs1)c1ccccc1F	ALDH1A1 block inconclusive, HttQ103 aggreg inconclusive, LMNA splice mod inconclusive
C=CC(=O)OCCCCCCOC(=O)C=C	ALDH1A1 block 2µM (no result: HttQ103 aggreg, LMNA splice mod)
S=C(NNc1cccc(Cl)c1)NC1CCCCC1	ALDH1A1 block 25µM, LMNA splice mod inconclusive (no result: HPGD block)
Cc1ccccc1-c1nc(CNC(=O)NC2CCCCC2)c(C)o1	none (no result: ALDH1A1 block, HttQ103 aggreg, HTT ATP protect, HPGD block)
Nc1nnnn1CC(=O)N/N=C/c1cc([N+](=O)[O-])ccc1Cl	none (no result: HPGD block)
CCCCCCC1=Cc2cc(OC)c(OC)cc2C(C2(C(=O)OCC)CCCC2=O)O1 (configuration not stated)	none (no result: HttQ103 aggreg, LMNA splice mod, HPGD block)
NC(=S)N=Nc1c(O)n(CCCl)c2ccccc12	ALDH1A1 block inconclusive, LMNA splice mod inconclusive (no result: HPGD block)
CCCC(=O)Nc1nc(-c2ccc3c(c2)CCN3S(C)(=O)=O)cs1	ALDH1A1 block inconclusive
CN1CC(=O)N(CC(=O)Nc2cc(Cl)cc(Cl)c2)C1=O	ALDH1A1 block 10µM, LMNA splice mod inconclusive (no result: HPGD block)
CCCCCc1ccc(S(=O)(=O)NCCc2ccncc2)cc1	HttQ103 aggreg 11.2µM, LMNA splice mod inconclusive
COc1ccc2cc(S(=O)(=O)N3CCCCC3)ccc2c1S(=O)(=O)N1CCCCC1	ALDH1A1 block 0.178µM, LMNA splice mod inconclusive
CC(C)CC(=O)c1c[nH]c(C(=O)NCC2CCCO2)c1 (configuration not stated)	ALDH1A1 block inconclusive, HPGD block 20µM
CCCCOC(=O)CSc1nc(N)c(C#N)c(-c2ccc(OCC)cc2)c1C#N	ALDH1A1 block 20µM
CCC(CO)NCc1ccc(Br)cc1 (configuration not stated)	none (no result: LMNA splice mod, HPGD block)
COc1ccc(CCNC(=O)CSc2nc3[nH]ncc3c(=O)n2-c2ccccc2Br)cc1OC	ALDH1A1 block 22.4µM (no result: HPGD block)
Cc1cccc(-n2ncc3c(NNC(=O)c4ccccc4Cl)ncnc32)c1	none (no result: ALDH1A1 block, HttQ103 aggreg, HTT ATP protect, HPGD block)
CCCn1cnc2c(c1=O)c1nc3ccccc3nc1n2CCC1=CCCCC1	none
COc1ccc(NC(=O)C(NCC(C)C)c2ccccc2)cc1Cl (configuration not stated)	ALDH1A1 block 1.4µM (no result: LMNA splice mod, HPGD block)
CCOc1ccc(C(=O)NCc2ccccc2)cc1Br	ALDH1A1 block inconclusive, LMNA splice mod inconclusive
COc1ccc(/C=C/C(=O)c2ccccc2)cc1Cn1nnc2ccccc21	ALDH1A1 block inconclusive, LMNA splice mod inconclusive, HPGD block 16µM
O=C(CSc1nc(-c2ccco2)cc(C(F)(F)F)n1)NN1CCOCC1	none (no result: HttQ103 aggreg, HTT ATP protect, LMNA splice mod, HPGD block)
COc1cc(C)c(Br)cc1S(=O)(=O)NCCN1CCOCC1	HTT ATP protect inconclusive (no result: HPGD block)
O=c1[nH]cnc2nc(-c3ccccc3)c(-c3ccccc3)nc12	ALDH1A1 block inconclusive, HttQ103 aggreg 14µM, HPGD block inconclusive
Cc1ccc(C(=O)Nc2cc(C(C)C)c(O)c(C(C)C)c2)cc1	HttQ103 aggreg 10µM, LMNA splice mod inconclusive (no result: HTT ATP protect)
COc1ccccc1N1CCN(C(=O)c2oc3ccccc3c2NC(=O)C(C)Oc2ccccc2)CC1 (configuration not stated)	none (no result: ALDH1A1 block, HttQ103 aggreg, HTT ATP protect, HPGD block)
CCOC(=O)C1(CCCc2ccccc2)CCN(C(=O)CCOC)CC1	ALDH1A1 block 0.447µM (no result: LMNA splice mod, HPGD block)
CC1(C)CC(=O)C=C(NCc2ccccc2)C1	none
CCCC(=O)Nc1ccc(C(=O)NCC2CCCO2)cc1 (configuration not stated)	ALDH1A1 block inconclusive, HPGD block 11µM
CCNc1nc(NC(C)C)nc(N(C#N)CC(=O)OC)n1	ALDH1A1 block inconclusive (no result: LMNA splice mod, HPGD block)
Cc1cc2cc(CNS(=O)(=O)c3ccc4ccccc4c3)ccc2n1C	ALDH1A1 block 14.1µM

Source: PubChem BioAssay
